From the supplement of paper PMC10981050
Where “and” joins values, the source holds several entries; their conditions need not be identical. Identical values can stand only once. Counter-ions that a name gives are not always drawn.

How the values were obtained:
Assay in all cases: cell viability relative to vehicle control; higher = less cytotoxic
Conditions in all cases: 10 µM
[1] = test system: K562
Summary of the method: (§1)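 Mutant clones made by CRISPR editing and their isogenic wild-type counterparts, from four leukaemia lines, were exposed to a single 10 µM dose of each library compound for 48 h. The supernatant was then removed and CellTiter-Glo luminescence was read. Viability was reported as percent of the on-plate vehicle control.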

[2] = test system: MARIMO
Summary of the method: as §1

[3] = test system: MOLM14
Summary of the method: as §1

[4] = test system: OCI-AML2
Summary of the method: as §1

Compound	cell viability ([1]; SRSF2 genotype: SRSF2 P95H/wt)	cell viability ([1]; SRSF2 genotype: SRSF2 wt/wt)	cell viability ([2]; SRSF2 genotype: SRSF2 P95H/wt)	cell viability ([2]; SRSF2 genotype: SRSF2 wt/wt)	cell viability ([3]; SRSF2 genotype: SRSF2 P95H/wt)	cell viability ([3]; SRSF2 genotype: SRSF2 wt/wt)	cell viability ([4]; SRSF2 genotype: P95H/wt)	cell viability ([4]; SRSF2 genotype: wt/wt)
Nc1ccc(S(N)(=O)=O)cc1 [Sulfanilamide]	99.1% and 101%	98.9%	102%	107%	96.2%	102%	102%	110%
CN1[C@@H]2CC[C@H]1C[C@@H](OC(=O)c1c[nH]c3ccccc13)C2 [Tropisetron HCl]	97.5% and 100%	96.6%	102%	102%	104%	102%	101%	105%
O=C([O-])[O-].[Li+].[Li+] [Lithium carbonate]	111% and 113%	108%	99.6%	112%	105%	108%	117%	96.9%
CC1(C)S[C@@H]2[C@H](NC(=O)[C@H](N)c3ccc(O)cc3)C(=O)N2[C@H]1C(=O)O [Amoxicillin (Amoxycillin)]	97.3% and 90.7%	91.7%	91.2%	98.5%	99.7%	100%	92.4%	105%
COc1cccc(-c2cc(NCc3ccc4c(c3)OCO4)nc(N)n2)c1 [Wnt agonist 1]	9.55% and 31.1%	26.2%	8.72%	9.19%	7.29%	4.03%	11%	13.1%
CC(C)Oc1ccc(C(=O)N[C@H](CNC(=O)CN(C)C)Cc2ccc(-c3cn4cccc([C@H](C)O)c4n3)cc2)cc1Cl	20.3% and 30.1%	36.2%	34.6%	26.3%	9.14%	1.72%	12.4%	14.5%
Cc1onc(-c2ccccc2)c1-c1ccc(S(N)(=O)=O)cc1 [Valdecoxib]	97.6% and 94.6%	95.6%	96.4%	97.6%	90.6%	95.4%	81.8%	88.5%
Cc1ncc(COP(=O)(O)O)c(C=O)c1O [Pyridoxal phosphate]	103% and 104%	105%	100%	106%	100%	106%	103%	110%
C[C@@H]1CC[C@@]2(OC1)O[C@H]1C[C@H]3[C@@H]4CC=C5C[C@@H](O[C@@H]6O[C@H](CO)[C@@H](O)[C@H](O)[C@H]6O[C@@H]6O[C@@H](C)[C@H](O)[C@@H](O)[C@H]6O)CC[C@]5(C)[C@H]4CC[C@]3(C)[C@@]1(O)[C@@H]2C [Polyphyllin VI]	0.36% and 0.31%	0.44%	4.95%	0.84%	0.85%	0.55%	0.28%	0.33%
